Holding throughout (type): functional
Assay [1] deals with Plasmodium falciparum. Briefly: GSK_TCMDC: Inhibition of Plasmodium falciparum 3D7 in whole red blood cells, using parasite LDH activity as an index of growth. Test compounds present at 2uM.
The test system of assay [2] is Plasmodium falciparum. Briefly: GSK_TCMDC: Inhibition of Plasmodium falciparum Dd2 in whole red blood cells, using parasite LDH activity as an index of growth. Test compounds present at 2uM.
A further assay has as its system HepG2. Briefly: GSK_TCMDC: Percent inhibition of human HepG2 cell line. Test compounds present at 10uM.

A word on the Inhibition: it is the relative decrease from the control value, in per cent. Low values mean little suppression, high ones strong suppression.

`Cl.N=C(N)Nc1ccc(CCc2ccc(NC(=N)N)cc2)cc1`: the values for the Inhibition in the assay on Plasmodium falciparum [1], with Plasmodium falciparum [2] and in the assay on HepG2 were 96%, 95% and 57%, respectively.

Turning to `O=C(N[C@@H](Cc1ccccc1)[C@H](O)CNCCC(F)(F)F)c1cccc(OCC2CC2)c1`, the figures for the Inhibition in the assay with Plasmodium falciparum [1], with Plasmodium falciparum [2] and in the assay on HepG2 were 98%, 95% and 0%, respectively.

`COc1ccc2cc(C(=O)NC3CCC(CCN4CCc5cc(C#N)ccc5C4)CC3)[nH]c2c1.Cl` (centres undefined): the Inhibition in the assay with Plasmodium falciparum [1] worked out at 88%; in the assay with Plasmodium falciparum [2], 0%; with HepG2 it was 9%.

With `COc1ccccc1NC(=O)Nc1cccc(-c2ccc(-c3nc4cccc(C)c4[nH]3)s2)c1`, the values for the Inhibition in the assay with Plasmodium falciparum [1], in the assay with Plasmodium falciparum [2] and with HepG2 were 100%, 46% and 19%, respectively.

For the compound `Cc1[nH]c(C)c(-c2ccc(-c3ccc(C(F)(F)F)cc3C(F)(F)F)nc2)c(=O)c1Br`, the Inhibition in the assay on Plasmodium falciparum [1] is given as 97%; in the assay on Plasmodium falciparum [2], 97%; in the assay on HepG2 it was 30%.

For `O=C(Nc1cccc(Cl)c1)N(CCCn1ccnc1)Cc1csc(-c2ccc(CNCc3ccccc3)cc2)n1.O=C(O)C(F)(F)F`, the Inhibition in the assay on Plasmodium falciparum [1] is recorded as 100%; with Plasmodium falciparum [2], 45%; in the assay on HepG2, 11%.

For `CN(C)CCn1cc(C(=O)c2cc(Cl)ccc2O)cc1-c1nc2ccccc2c(=O)[nH]1`, the Inhibition with Plasmodium falciparum [1] stood at 99%; in the assay with Plasmodium falciparum [2], 87%; with HepG2 it was 16%.

Turning to `O=C(/C=C/c1ccc(Cl)c(Cl)c1)N1CCC(CN2CCC(c3c[nH]c4cnccc34)CC2)CC1`, the Inhibition with Plasmodium falciparum [1] is reported as 100%; in the assay on Plasmodium falciparum [2], 100%; in the assay on HepG2, 39%.

As for `Cc1ccc(CON2C(N)=NC(N)=NC23CCCCC3)c2ccccc12.Cl`, the Inhibition with Plasmodium falciparum [1] is listed as 98%; with Plasmodium falciparum [2], 56%; with HepG2, 57%.

`CN1CCN(CCCN(Cc2ccc(-c3ccc(CNCc4ccc5c(c4)OCO5)cc3)cc2)C(=O)CCC2CCCC2)CC1.O=C(O)C(F)(F)F`: the Inhibition is 99% in the assay with Plasmodium falciparum [1], 85% in the assay on Plasmodium falciparum [2] and 55% in the assay on HepG2.

For the compound `Cl.O=c1nc(NCCCNCc2cc3c(Cl)cc(Cl)cc3[nH]2)[nH]c2ccsc12`, the Inhibition in the assay on Plasmodium falciparum [1] is on record as 96%; in the assay with Plasmodium falciparum [2], 11%; in the assay with HepG2, 62%.

On to `COc1ccc(-c2nc(NC(=O)Cc3coc4cc(OC)ccc34)sc2C)cc1`, for which the Inhibition in the assay with Plasmodium falciparum [1] was 100%; in the assay with Plasmodium falciparum [2] it was 77%; in the assay on HepG2, 9%.

For the compound `COc1ccc2nc(C)cc(Nc3ccc(Oc4ccc5ccccc5c4Cl)c(Cl)c3)c2c1`, the Inhibition in the assay on Plasmodium falciparum [1] worked out at 100%; in the assay on Plasmodium falciparum [2] it was 98%; in the assay on HepG2 it was 32%.

In the case of `N#CC(c1cccc(Cl)c1)c1ccc2c(C(F)(F)F)cc(C(F)(F)F)nc2n1` (centres undefined), the Inhibition with Plasmodium falciparum [1] is given as 96%; in the assay with Plasmodium falciparum [2] it was 97%; in the assay on HepG2 it was 52%.

`COc1cccc(-c2ccc3c(-c4ccc(F)cc4)cnc(N)c3c2)c1.O=CO`: the figures for the Inhibition with Plasmodium falciparum [1], with Plasmodium falciparum [2] and with HepG2 were 100%, 70% and 27%, respectively.

For the compound `Cc1cc(N2CCCCC2)nc2ccc(NC(=O)c3cncc(Br)c3)cc12`, the Inhibition in the assay on Plasmodium falciparum [1] was 100%; in the assay with Plasmodium falciparum [2] it was 86%; in the assay on HepG2, 0%.

As for `Oc1cc(NC[C@@H]2CCC[C@@H]2NCc2ccc(Cl)c(Cl)c2)nc2ccccc12`, the Inhibition stood at 100% with Plasmodium falciparum [1], 75% with Plasmodium falciparum [2] and 9% with HepG2.

As for `C=CCN(c1ccc(OC)cc1)S(=O)(=O)c1ccc(Cl)c(C(=O)Nc2cccc(C#N)c2)c1`, the Inhibition came out at 96% in the assay on Plasmodium falciparum [1], 73% with Plasmodium falciparum [2] and 6% with HepG2.

Consider `O=C(/C=C/c1ccc(Cl)c(Cl)c1)NCCCCCN1CCC(NC(=O)Nc2ccc(C(F)(F)F)cc2)CC1`, for which the Inhibition is on record as 94% in the assay with Plasmodium falciparum [1], 34% in the assay with Plasmodium falciparum [2] and 58% in the assay on HepG2.

Regarding `COc1ccc2nccc([C@@H](O)CN3CCC(NC(=O)c4cc5c(F)cc(F)cc5[nH]4)CC3)c2c1.CS(=O)(=O)O`, the Inhibition in the assay on Plasmodium falciparum [1] is recorded as 100%; in the assay with Plasmodium falciparum [2], 98%; in the assay with HepG2, 33%.

Take `Cc1noc(C)c1-c1cccc(CNCc2ccc(-c3ccc(-c4nc5cc(F)ccc5[nH]4)cc3)cc2)c1.O=C(O)C(F)(F)F`: the Inhibition in the assay on Plasmodium falciparum [1] came out at 100%; with Plasmodium falciparum [2], 92%; in the assay on HepG2, 23%.

With `COCCNCc1ccc(-c2ccc3c(Nc4ccc(Cl)cc4F)ccnc3c2)o1`, the Inhibition in the assay with Plasmodium falciparum [1] turned out to be 100%; in the assay with Plasmodium falciparum [2], 100%; in the assay with HepG2, 15%.

On to `Cl.Nc1nc(N)c2c(ccc3nn(S(=O)(=O)N4CCCC4)cc32)n1`, for which the Inhibition in the assay on Plasmodium falciparum [1] is on record as 95%; with Plasmodium falciparum [2] it was 0%; in the assay with HepG2 it was 69%.

Regarding `CN1CCN(c2cc3c(cc2Br)CCN3C(=O)Nc2ccc(-c3cnc4ccccc4c3)cc2)CC1`, the results for the Inhibition in the assay with Plasmodium falciparum [1], in the assay on Plasmodium falciparum [2] and in the assay on HepG2 were 99%, 79% and 100%, respectively.

For `Br.CC1(C)NC(N)=NC(=N)N1OCCCOc1ccccc1N`, the Inhibition was 93% in the assay with Plasmodium falciparum [1], 95% in the assay with Plasmodium falciparum [2] and 70% in the assay on HepG2.

`CS(=O)(=O)N1CC2(CCN(CCC(NC(=O)/C=C/c3ccccc3)c3ccc(Cl)c(Cl)c3)CC2)c2ccccc21` (centres undefined): the Inhibition with Plasmodium falciparum [1] is recorded as 97%; in the assay on Plasmodium falciparum [2], 55%; in the assay on HepG2 it was 18%.

In the case of `CCCCNCc1ccc(-c2nc(CN(C(=O)Nc3cc([N+](=O)[O-])ccc3F)C3Cc4ccccc4C3)cs2)cc1.O=C(O)C(F)(F)F`, the Inhibition in the assay on Plasmodium falciparum [1] is on record as 87%; in the assay on Plasmodium falciparum [2], 13%; in the assay with HepG2, 15%.

On to `COc1ccc(Cl)cc1NC(=O)Nc1cc(C)nc2ccccc12`, for which the Inhibition in the assay with Plasmodium falciparum [1] is listed as 100%; in the assay with Plasmodium falciparum [2] it was 99%; in the assay on HepG2, 10%.

Values taken from ChEMBL document CHEMBL1157539, “Thousands of chemical starting points for antimalarial lead identification” (Nature, 2010).
